Lassa entry – Lassa virus entry inhibition; Lassa virus pseudotyped entry inhibition, cell-based qHTS; Potency, µM (doses to about 49.2 µM), inactives show top-dose activity change, negative = inhibition, actives largely listed as inhibitors; 18,000 compounds, 4.1% hits; AID 720533
MARV entry inh – Marburg virus entry inhibition; Potency, µM (top dose mostly 49.2 µM), inactives show top-dose activity change, negative = inhibition, usual class: inhibitors; Marburg virus pseudotype entry/binding inhibition, cell-based; 18,000 compounds, 6.5% hits
An asterisk follows results filed as active; ! = not active in a repeat; [ ] = dose if it differs, or a comment. Sampled rows, rich in hits. Any-hit rate of the full collection: about 8.6%. Calls come from the whole dose curve; tested in HEK293 cells. % is set by controls: 0 for no effect and ±100 for the full control effect; potency is the fitted concentration of half-maximal effect.

Screening CCOC(=O)OC[C@H]1O[C@H](C#Cc2ccc(C)cc2C)C=C[C@H]1OC(=O)OCC returned Lassa entry -8%[8.59 µM] and MARV entry inh 4%[8.59 µM].
`CC=C(C)[C@H](O)C[Si](C)(C)c1ccccc1` gave Lassa entry -27%[8.59 µM] and MARV entry inh -3%[8.59 µM].
For C/C=C/C/C=C/CCC(=O)[C@H]1O[C@H]1C(N)=O the results were Lassa entry 16µM* and MARV entry inh 16µM*.
For Cc1ccc(O[C@@H]2[C@H](O)CO[C@H]2C=CC#Cc2ccc(C(C)(C)C)cc2)cc1 the results were MARV entry inh -35%[8.59 µM].
`CC1O[C@@H](OC2CC[C@@]3(C=O)C4CC[C@]5(C)C(C6=CC(=O)OC6)CC[C@@]5(O)C4CC[C@]3(O)C2)C(O)C(O)C1O` (some centres undefined) gave Lassa entry 0.25µM* and MARV entry inh 0.2µM*.
CCN(CC)CCOCCOC(=O)C1(c2ccccc2)CCCC1 was read as Lassa entry 1% and MARV entry inh 7.1µM*!.
For CS(=O)(=O)CCNCc1nc(-c2ccc3ncnc(Nc4ccc(OCc5cccc(F)c5)c(Cl)c4)c3c2)cs1 the results were Lassa entry -7% and MARV entry inh -15%.
Screening CC(NN)c1ccccc1 (centres undefined) returned Lassa entry -2% and MARV entry inh 15%.
For COc1c(C=O)c(O)cc2c1C(=O)c1ccccc1C2=O the results were Lassa entry -5% and MARV entry inh 8%.
O=C(OCCN1CCCCC1)C(O)(c1ccccc1)c1ccccc1 was read as Lassa entry -17% and MARV entry inh -14%.
`C=CCN1C(=O)[C@]2(OCCC=C[C@H]2C)c2c(Br)cccc21` gave Lassa entry -1%[8.59 µM] and MARV entry inh 54%[8.59 µM].
Screening Nc1ncc(-c2cccc(S(N)(=O)=O)c2)c2scc(-c3ccc(F)c(Cl)c3)c12 returned Lassa entry inconclusive and MARV entry inh 3.1µM*.
CN(C(=O)Cc1ccccc1)[C@H](CN1CCCC1)c1ccccc1 was read as Lassa entry -2% and MARV entry inh inconclusive.
CCOC(=O)C1OC1C(=O)NC(CC(C)C)C(=O)NCCC(C)C (centres undefined) was read as Lassa entry -3% and MARV entry inh 3.5µM*.
`CCCCCCCC=CC1=CC2(C)CC1(C)C(CCCCCCC)CC2=O` (centres undefined) gave Lassa entry 4%[8.59 µM] and MARV entry inh inconclusive.
CCN(CC)CCNC(C(=O)OCCC(C)C)c1ccccc1 (centres undefined) was read as Lassa entry -10% and MARV entry inh inconclusive.
Screening O=C(Cc1ccc(Cl)c(Cl)c1)N1CCCC[C@H]1CN1CCCC1 returned Lassa entry -25% and MARV entry inh inconclusive.
`CCOC(=O)C1=C(C)NC(C)=C(C(=O)OC)[C@H]1c1cccc([N+](=O)[O-])c1` gave Lassa entry -6% and MARV entry inh inconclusive.
`CC(C)n1nc(-c2cc3cc(O)ccc3[nH]2)c2c(N)ncnc21` gave Lassa entry 4µM* and MARV entry inh 3.5µM*.
CCN1C(=NCc2ccc3c(c2)OCO3)NC(CCc2ccccc2)C(C(=O)OC)=C1C (centres undefined) was read as Lassa entry 49%[8.59 µM] and MARV entry inh -30%[8.59 µM].
Screening C=C(CCN1C=C(C(C)=O)C(c2ccccc2)NC1=O)c1ccc(OC)cc1 (centres undefined) returned Lassa entry 0%[8.59 µM] and MARV entry inh 12%[8.59 µM].
`COc1cccc([C@H]2Oc3ccc(OC)cc3C(=NO[C@@H](C)c3cn([C@H](CO)Cc4ccccc4)nn3)[C@H]2O)c1` gave Lassa entry 11%[8.59 µM] and MARV entry inh 5%[8.59 µM].
O=C1C2=C(C(=O)c3ccccc31)[C@H]1O[C@](c3ccsc3)(Cc3ccccc31)O2 was read as Lassa entry -8%[8.59 µM] and MARV entry inh -8%[8.59 µM].
`CC(C)NCC(O)c1ccc(O)c(O)c1` (centres undefined) gave Lassa entry 5% and MARV entry inh -16%.
`OCCO[C@@H]1[C@@H](O)[C@H](O)[C@@H](CO)O[C@@H]1O` gave Lassa entry -16% and MARV entry inh -1%.
`OCc1ccc(-c2nc(-c3ccc4c(c3)OCO4)c(-c3ccccn3)[nH]2)cc1` gave Lassa entry -25% and MARV entry inh inconclusive.
`CN1CCN(C(c2ccccc2)c2ccccc2)CC1` gave Lassa entry 11µM*! and MARV entry inh 11µM*!.
CCSc1ccc2c(c1)N(CCCN1CCN(C)CC1)c1ccccc1S2 was read as Lassa entry -17%[17.8 µM] and MARV entry inh inconclusive.
For CC(C)=CCCC(C)=CCON=C1C[C@@H](O)[C@@H](O)[C@@H]2[C@H]3C(=O)N(Cc4ccc5c(c4)OCO5)C(=O)[C@@H]3CC[C@H]12 the results were MARV entry inh -17%[8.59 µM].
Screening CC(C)(C)CC(C)(C)c1ccc(O)cc1 returned Lassa entry inconclusive and MARV entry inh 45µM*!.

Screens as filed in PubChem.
